# Where “and” joins values, the source holds several entries; their conditions need not be identical. Equal entries are not always repeated. Results filed as inconclusive are left out. Calls of active or inactive are those of the source. How the source made its calls, unless noted: active means hit-call score of the fitted dose curve at least 0.9, where 1 is the maximum; inactive means score below 0.9.
# Experiments:
# [1] = ATG_NFI_CIS: Attagene CIS-FACTORIAL HepG2 Assay for human Nuclear Factor I (NFI) (AID 2282989); conditions: HepG2 cis-regulatory reporter, NFI response element transcription; actives raise or lower the signal
# How it was run: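 Endogenous TF activity in HepG2 cells transiently transfected with cis-element-driven multiplexed reporter units, read 24 h after dosing. Reporter mRNA quantified by RT-PCR, 6-FAM labelling, HpaI digestion and capillary electrophoresis; bidirectional fit versus DMSO.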
# [2] = target: Myc proto-oncogene protein (Homo sapiens) (UniProt P01106); experiment: ATG_Myc_CIS: Attagene CIS-FACTORIAL HepG2 Assay for human Myelocytomatosis (Myc) Proto-Oncogene Transcription Factor (AID 2282990); conditions: HepG2, Attagene cis-reporter transcription factor activity; actives raise or lower the signal
# Myc proto-oncogene protein (Homo sapiens), sequence (P01106 whole entry, looked up, the tested form may be a part): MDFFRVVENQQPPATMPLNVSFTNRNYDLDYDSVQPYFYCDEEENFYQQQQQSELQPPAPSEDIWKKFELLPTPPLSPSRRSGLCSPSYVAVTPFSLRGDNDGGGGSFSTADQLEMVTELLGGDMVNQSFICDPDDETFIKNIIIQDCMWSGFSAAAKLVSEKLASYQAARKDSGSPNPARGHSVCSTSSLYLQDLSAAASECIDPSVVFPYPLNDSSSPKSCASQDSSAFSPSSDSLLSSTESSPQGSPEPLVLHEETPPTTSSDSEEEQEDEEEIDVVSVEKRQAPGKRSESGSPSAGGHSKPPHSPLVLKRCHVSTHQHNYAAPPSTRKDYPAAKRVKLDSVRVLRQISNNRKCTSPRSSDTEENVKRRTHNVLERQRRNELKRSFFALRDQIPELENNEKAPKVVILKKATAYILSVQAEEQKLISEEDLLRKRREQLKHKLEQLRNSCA
# How it was run: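 After 24 h chemical treatment of HepG2 cells carrying multiplexed cis-regulated reporter constructs, reporter transcripts quantified by RT-PCR and capillary electrophoresis of fluorescent fragments. Gain or loss fitted against DMSO baseline.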
# [3] = ATG_NF_kB_CIS: Attagene CIS-FACTORIAL HepG2 Assay for human Nuclear Factor Kappa B (NF-kB) (AID 2282991); conditions: HepG2 Attagene cis-factorial NF-kB reporter mRNA; actives raise or lower the signal
# How it was run: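 HepG2 cells transfected with cis-promoter-driven reporter units, so endogenous transcription factor activity is measured. Reporter mRNA quantified 24 h after dosing by RT-PCR and capillary electrophoresis, with bidirectional fitting against DMSO.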
# [4] = ATG_NRF2_ARE_CIS: Attagene CIS-FACTORIAL HepG2 Assay for human Nuclear Factor Erythroid 2 Related Factor 2 (NFR2) response to Antioxidant Response Elements (ARE) (AID 2282992); conditions: HepG2 Attagene ARE/NRF2 reporter, transcription factor activity; actives raise or lower the signal;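 on AC50: reporter mRNA level measured by RT-PCR and capillary electrophoresis fluorescence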
# How it was run: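 Fluorescence intensity of reporter-specific cDNA fragments, separated by capillary electrophoresis, reflects mRNA induction in transfected HepG2 cells at 24 h. Activity is fitted bidirectionally, DMSO serving as baseline.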
# [5] = ATG_Oct_MLP_CIS: Attagene CIS-FACTORIAL HepG2 Assay for human Octamer-Binding Transcription Factor (Oct) (AID 2282993); conditions: HepG2 Attagene cis-factorial Oct reporter, mRNA; actives raise or lower the signal
# How it was run: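 HepG2 cells transiently transfected with cis-element-driven reporter transcription units (endogenous TF activity); 24 h compound exposure. Reporter mRNA quantified by RT-PCR, 6-FAM labelling, HpaI digestion and capillary electrophoresis; bidirectional fit versus DMSO baseline.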
# [6] = target: Cellular tumor antigen p53 (Homo sapiens) (UniProt P04637); experiment: ATG_p53_CIS: Attagene CIS-FACTORIAL HepG2 Assay for human p53 Transcription Factor (AID 2282994); conditions: HepG2 p53 cis-element reporter, Attagene mRNA; actives raise or lower the signal
# Cellular tumor antigen p53 (Homo sapiens), sequence (P04637 whole entry, looked up): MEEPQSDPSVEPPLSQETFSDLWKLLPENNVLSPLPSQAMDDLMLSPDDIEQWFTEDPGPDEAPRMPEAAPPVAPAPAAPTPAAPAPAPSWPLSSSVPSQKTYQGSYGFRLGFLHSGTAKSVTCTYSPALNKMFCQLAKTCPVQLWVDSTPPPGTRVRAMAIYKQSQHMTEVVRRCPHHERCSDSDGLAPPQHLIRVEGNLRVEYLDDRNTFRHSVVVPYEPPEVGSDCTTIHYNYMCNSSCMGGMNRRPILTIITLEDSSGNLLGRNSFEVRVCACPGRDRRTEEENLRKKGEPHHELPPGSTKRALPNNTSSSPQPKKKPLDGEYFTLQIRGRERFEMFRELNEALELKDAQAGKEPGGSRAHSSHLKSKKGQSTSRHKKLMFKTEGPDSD
# How it was run: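 Transiently transfected HepG2 (multiple cis reporter transcription units); exposure 24 h; reporter RNA via RT-PCR, 6-FAM extension, 2 h HpaI digest at 37 C, CE detection; DMSO baseline.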
# [7] = target: human Peroxisome Proliferator-activated Receptor alpha (PPARa), PPARA (gene 5465) (UniProt Q07869); experiment: ATG_PPARa_TRANS: Attagene TRANS-FACTORIAL HepG2 Assay for human Peroxisome Proliferator-activated Receptor alpha (PPARa) (AID 2283001; active means hit-call score of the fitted dose curve at least 0.9, where 1 is the maximum;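 on AC50: potency for gain of reporter signal over DMSO so agonist or activator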)
# human Peroxisome Proliferator-activated Receptor alpha (PPARa), PPARA (gene 5465), sequence (Q07869 whole entry, looked up, the tested form may be a part): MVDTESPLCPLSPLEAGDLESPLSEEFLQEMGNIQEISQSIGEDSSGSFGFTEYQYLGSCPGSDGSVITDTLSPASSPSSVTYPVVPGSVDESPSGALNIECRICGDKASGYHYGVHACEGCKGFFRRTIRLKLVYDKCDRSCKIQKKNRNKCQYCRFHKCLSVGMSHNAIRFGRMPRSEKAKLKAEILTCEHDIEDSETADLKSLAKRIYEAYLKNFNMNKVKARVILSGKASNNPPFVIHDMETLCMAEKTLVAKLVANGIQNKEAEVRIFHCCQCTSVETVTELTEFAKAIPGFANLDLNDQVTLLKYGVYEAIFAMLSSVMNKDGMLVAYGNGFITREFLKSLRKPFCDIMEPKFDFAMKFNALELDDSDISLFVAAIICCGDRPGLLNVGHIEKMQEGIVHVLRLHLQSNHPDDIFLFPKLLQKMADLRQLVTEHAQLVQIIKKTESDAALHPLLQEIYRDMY
# How it was run: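 Transfected HepG2 cells treated with test chemical for 24 h. RNA isolated, reverse-transcribed with oligo(dT), PCR-amplified, FAM-labelled and HpaI-digested. Fragments sized by capillary electrophoresis; gain-of-signal fit relative to DMSO.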
# [8] = BSK_3C_TissueFactor: BioMAP Diversity Plus: 3C Assay for Tissue Factor Biomarker Activity (AID 2282997); conditions: BioMAP 3C HUVEC, tissue factor biomarker readout; actives raise or lower the signal
# How it was run: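 In this endothelial system, HUVEC are treated for 24 h and Tissue Factor is assessed by ELISA, normalised to DMSO.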
# [9] = BSK_3C_VCAM1: BioMAP Diversity Plus: 3C Assay for Vascular cell adhesion molecule 1 (VCAM1) Biomarker Activity (AID 2282999); conditions: BioMAP 3C HUVEC, VCAM1 ELISA, cytokine-stimulated; actives raise or lower the signal
# How it was run: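 Activity fitted in both directions relative to DMSO, with ELISA measurement of the surface marker on primary HUVEC (3C) at 24 h post-treatment; parallel SRB staining (0.1% SRB, TCA-fixed, 560 nm) flagged overt cytotoxicity.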
# [10] = BSK_4H_Eotaxin3: BioMAP Diversity Plus: 4H Assay for Eotaxin 3 Biomarker Activity (AID 2283000); conditions: primary human endothelial cells (HUVEC); actives raise or lower the signal;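 on outcome: CCL26 protein level quantified by ELISA in parallel with SRB cytotoxicity check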
# How it was run: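 ELISA quantitation of CCL26 (Eotaxin-3) protein from chemically dosed human vascular endothelial cells at 24 h; increases and decreases both scored relative to DMSO-treated baseline.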
# [11] = target: human Peroxisome Proliferator-activated Receptor delta (PPARd), PPARD (gene 5467) (UniProt Q03181); experiment: ATG_PPARd_TRANS: Attagene TRANS-FACTORIAL HepG2 Assay for human Peroxisome Proliferator-activated Receptor delta (PPARd) (AID 2283002; active means hit-call score of the fitted dose curve at least 0.9, where 1 is the maximum)
# human Peroxisome Proliferator-activated Receptor delta (PPARd), PPARD (gene 5467), sequence (Q03181 whole entry, looked up, the tested form may be a part): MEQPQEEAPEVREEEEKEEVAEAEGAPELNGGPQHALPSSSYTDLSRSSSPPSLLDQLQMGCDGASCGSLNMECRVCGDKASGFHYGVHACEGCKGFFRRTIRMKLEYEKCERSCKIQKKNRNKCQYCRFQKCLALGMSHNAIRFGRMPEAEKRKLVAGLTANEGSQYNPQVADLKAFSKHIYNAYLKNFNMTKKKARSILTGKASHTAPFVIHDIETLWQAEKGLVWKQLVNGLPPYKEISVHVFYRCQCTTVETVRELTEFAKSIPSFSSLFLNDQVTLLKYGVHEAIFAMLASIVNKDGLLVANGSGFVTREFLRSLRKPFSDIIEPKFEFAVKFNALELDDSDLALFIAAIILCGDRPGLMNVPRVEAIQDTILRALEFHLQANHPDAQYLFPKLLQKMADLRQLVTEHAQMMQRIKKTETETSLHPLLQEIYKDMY
# How it was run: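 Read-out is induced reporter mRNA, quantified by RT-PCR with fluorescent labelling and capillary electrophoresis after 24 h dosing. Cells are HepG2 transiently carrying multiple GAL4-UAS reporter units driven by exogenous NR-GAL4 chimeras; DMSO serves as baseline.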
# [12] = read-out: Intercellular Adhesion Molecule 1 (ICAM1), ICAM1 (gene 3383); experiment: BSK_3C_ICAM1: BioMAP Diversity Plus: 3C Assay for Intercellular Adhesion Molecule 1 (ICAM1) Biomarker Activity (AID 2283003); conditions: primary human endothelial cells (HUVEC); actives raise or lower the signal
# How it was run: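 ELISA read-out of ICAM-1; HUVEC (primary human), 3C system, 24 h post-dosing; bidirectional fit vs DMSO baseline.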
# [13] = target: human Retinoic Acid Receptor beta (RARb), RARB (gene 5915) (UniProt P10826); experiment: ATG_RARb_TRANS: Attagene TRANS-FACTORIAL HepG2 Assay for human Retinoic Acid Receptor beta (AID 2283004; active means hit-call score of the fitted dose curve at least 0.9, where 1 is the maximum)
# human Retinoic Acid Receptor beta (RARb), RARB (gene 5915), sequence (P10826 whole entry, looked up, the tested form may be a part): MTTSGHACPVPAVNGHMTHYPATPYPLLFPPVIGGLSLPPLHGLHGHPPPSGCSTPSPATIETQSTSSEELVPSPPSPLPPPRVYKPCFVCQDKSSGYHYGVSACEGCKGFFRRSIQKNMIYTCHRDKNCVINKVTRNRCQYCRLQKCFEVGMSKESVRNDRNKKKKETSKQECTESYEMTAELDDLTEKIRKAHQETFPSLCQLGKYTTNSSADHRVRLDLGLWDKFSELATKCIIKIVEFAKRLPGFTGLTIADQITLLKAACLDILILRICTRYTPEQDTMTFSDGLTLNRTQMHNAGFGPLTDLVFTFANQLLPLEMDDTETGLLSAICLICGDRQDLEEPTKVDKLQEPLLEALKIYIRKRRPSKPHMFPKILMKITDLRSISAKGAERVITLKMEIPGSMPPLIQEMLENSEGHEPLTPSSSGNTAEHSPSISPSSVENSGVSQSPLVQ
# How it was run: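 Fluorescent capillary-electrophoresis detection of GAL4-UAS reporter mRNA defines the endpoint, with induction over DMSO-treated wells scored as activity. Transiently transfected human hepatoma HepG2 cells expressing exogenous NR–Gal4 proteins are exposed to test chemicals for 24 h.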
# [14] = target: Retinoic acid receptor alpha (Homo sapiens) (UniProt P10276); experiment: ATG_RARa_TRANS: Attagene TRANS-FACTORIAL HepG2 Assay for human Retinoic Acid Receptor alpha (RARa) (AID 2283005; active means hit-call score of the fitted dose curve at least 0.9, where 1 is the maximum)
# Retinoic acid receptor alpha (Homo sapiens), sequence (P10276 whole entry, looked up, the tested form may be a part): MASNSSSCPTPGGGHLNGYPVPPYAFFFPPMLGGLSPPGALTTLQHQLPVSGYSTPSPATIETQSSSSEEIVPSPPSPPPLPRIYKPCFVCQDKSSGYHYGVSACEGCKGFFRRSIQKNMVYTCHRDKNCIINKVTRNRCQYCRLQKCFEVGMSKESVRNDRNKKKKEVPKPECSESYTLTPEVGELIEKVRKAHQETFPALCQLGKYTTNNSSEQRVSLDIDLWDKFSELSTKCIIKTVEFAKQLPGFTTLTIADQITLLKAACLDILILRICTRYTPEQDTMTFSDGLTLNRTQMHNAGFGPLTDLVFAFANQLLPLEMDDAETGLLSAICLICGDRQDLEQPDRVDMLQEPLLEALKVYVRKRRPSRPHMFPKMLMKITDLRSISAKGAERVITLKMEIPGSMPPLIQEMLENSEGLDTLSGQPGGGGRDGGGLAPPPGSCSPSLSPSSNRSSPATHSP
# How it was run: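 Reporter transcripts, measured by RT-PCR with fluorescent labeling and capillary electrophoresis after 24 h dosing, reflect activity of an exogenous human RARa–GAL4 fusion in transiently transfected HepG2. Fitted for increase relative to DMSO.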
# [15] = BSK_3C_Proliferation: Cell Proliferation Assessment in the BioMAP Diversity Plus: 3C Assay (AID 2283006); conditions: primary human endothelial cells (HUVEC);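 on AC50: potency may reflect either rise or fall in cell number versus DMSO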
# How it was run: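 HUVEC, sub-confluent; 48 h chemical exposure; 10% TCA fix, 0.1% SRB stain, A560 total protein. Gain or loss of signal fitted both directions vs DMSO control.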
# [16] = target: Nuclear receptor subfamily 1 group I member 2 (Homo sapiens) (UniProt O75469); experiment: ATG_PXR_TRANS: Attagene TRANS-FACTORIAL HepG2 Assay for human Pregnane X Receptor (PXR) (AID 2283008; active means hit-call score of the fitted dose curve at least 0.9, where 1 is the maximum)
# Nuclear receptor subfamily 1 group I member 2 (Homo sapiens), sequence (O75469 whole entry, looked up, the tested form may be a part): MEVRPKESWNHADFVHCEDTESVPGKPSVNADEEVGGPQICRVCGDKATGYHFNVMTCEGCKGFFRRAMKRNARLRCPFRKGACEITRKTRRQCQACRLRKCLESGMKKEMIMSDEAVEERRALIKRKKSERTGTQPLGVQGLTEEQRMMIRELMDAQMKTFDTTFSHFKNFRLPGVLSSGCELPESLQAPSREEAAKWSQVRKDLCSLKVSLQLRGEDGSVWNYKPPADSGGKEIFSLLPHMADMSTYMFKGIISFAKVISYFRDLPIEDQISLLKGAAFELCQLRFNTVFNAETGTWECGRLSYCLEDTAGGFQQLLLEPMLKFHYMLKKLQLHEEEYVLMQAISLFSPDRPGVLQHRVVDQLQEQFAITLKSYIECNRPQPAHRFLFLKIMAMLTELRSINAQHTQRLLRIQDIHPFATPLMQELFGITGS
# How it was run: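 Transient HepG2 transfectants carrying multiplexed reporter transcription units; PXR activity read through a Gal4 chimera. 24 h exposure. RT-PCR/CE fluorescence; upward curve fit referenced to DMSO.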
# [17] = target: human Retinoic Acid Receptor gamma (RARg), RARG (gene 5916) (UniProt P13631); experiment: ATG_RARg_TRANS: Attagene TRANS-FACTORIAL HepG2 Assay for human Retinoic Acid Receptor gamma (RARg) (AID 2283009; active means hit-call score of the fitted dose curve at least 0.9, where 1 is the maximum)
# human Retinoic Acid Receptor gamma (RARg), RARG (gene 5916), sequence (P13631 whole entry, looked up, the tested form may be a part): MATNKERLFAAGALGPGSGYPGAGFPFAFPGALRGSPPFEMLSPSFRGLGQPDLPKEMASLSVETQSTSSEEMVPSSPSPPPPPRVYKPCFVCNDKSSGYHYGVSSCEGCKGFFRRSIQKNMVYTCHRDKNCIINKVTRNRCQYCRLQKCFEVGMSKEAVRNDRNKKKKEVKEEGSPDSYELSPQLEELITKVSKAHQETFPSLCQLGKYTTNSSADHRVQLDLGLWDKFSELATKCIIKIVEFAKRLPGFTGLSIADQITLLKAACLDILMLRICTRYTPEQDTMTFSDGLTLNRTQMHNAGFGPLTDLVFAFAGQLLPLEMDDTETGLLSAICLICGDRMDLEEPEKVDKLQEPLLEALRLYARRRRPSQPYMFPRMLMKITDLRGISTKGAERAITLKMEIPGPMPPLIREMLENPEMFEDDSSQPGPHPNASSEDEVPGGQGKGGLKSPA
# How it was run: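 Readout: reporter transcript levels via RT-PCR, 6-FAM primer-extension labelling, HpaI digestion and capillary electrophoresis. Cells: HepG2 carrying transfected RARg-GAL4 chimera plus UAS reporter set. Dosing 24 h; DMSO negative control.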
# [18] = target: Peroxisome proliferator-activated receptor gamma (Homo sapiens) (UniProt P37231); experiment: ATG_PPARg_TRANS: Attagene TRANS-FACTORIAL HepG2 Assay for human Peroxisome Proliferator-activated Receptor-gamma (PPARg) (AID 2283007; active means hit-call score of the fitted dose curve at least 0.9, where 1 is the maximum)
# Peroxisome proliferator-activated receptor gamma (Homo sapiens), sequence (P37231 whole entry, looked up, the tested form may be a part): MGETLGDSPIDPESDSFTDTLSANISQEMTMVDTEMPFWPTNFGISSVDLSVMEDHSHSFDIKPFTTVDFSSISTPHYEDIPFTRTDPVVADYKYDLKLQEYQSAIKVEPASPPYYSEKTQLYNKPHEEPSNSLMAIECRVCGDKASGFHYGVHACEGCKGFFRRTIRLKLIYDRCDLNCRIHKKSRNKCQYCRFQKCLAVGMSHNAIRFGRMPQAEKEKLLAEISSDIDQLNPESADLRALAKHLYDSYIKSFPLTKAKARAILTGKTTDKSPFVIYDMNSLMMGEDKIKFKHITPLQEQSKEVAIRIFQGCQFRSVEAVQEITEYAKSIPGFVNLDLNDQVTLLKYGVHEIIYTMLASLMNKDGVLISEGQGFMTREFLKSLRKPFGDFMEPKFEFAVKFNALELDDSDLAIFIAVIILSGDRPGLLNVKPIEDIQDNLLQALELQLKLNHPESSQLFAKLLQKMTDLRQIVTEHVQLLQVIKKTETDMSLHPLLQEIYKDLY
# How it was run: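 HepG2 cells are transiently transfected with GAL4-UAS reporter units driven by chimeric NR-Gal4 fusions and dosed for 24 h. Reporter mRNA is quantified by RT-PCR, 6-FAM labelling, HpaI digestion and capillary electrophoresis. Induction is scored against DMSO.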
# [19] = target: human RAR-related Orphan Receptor beta (RORb), RORB (gene 6096) (UniProt Q92753); experiment: ATG_RORb_TRANS: Attagene TRANS-FACTORIAL HepG2 Assay for human RAR-related Orphan Receptor beta (RORb) (AID 2283010; active means hit-call score of the fitted dose curve at least 0.9, where 1 is the maximum)
# human RAR-related Orphan Receptor beta (RORb), RORB (gene 6096), sequence (Q92753 whole entry, looked up, the tested form may be a part): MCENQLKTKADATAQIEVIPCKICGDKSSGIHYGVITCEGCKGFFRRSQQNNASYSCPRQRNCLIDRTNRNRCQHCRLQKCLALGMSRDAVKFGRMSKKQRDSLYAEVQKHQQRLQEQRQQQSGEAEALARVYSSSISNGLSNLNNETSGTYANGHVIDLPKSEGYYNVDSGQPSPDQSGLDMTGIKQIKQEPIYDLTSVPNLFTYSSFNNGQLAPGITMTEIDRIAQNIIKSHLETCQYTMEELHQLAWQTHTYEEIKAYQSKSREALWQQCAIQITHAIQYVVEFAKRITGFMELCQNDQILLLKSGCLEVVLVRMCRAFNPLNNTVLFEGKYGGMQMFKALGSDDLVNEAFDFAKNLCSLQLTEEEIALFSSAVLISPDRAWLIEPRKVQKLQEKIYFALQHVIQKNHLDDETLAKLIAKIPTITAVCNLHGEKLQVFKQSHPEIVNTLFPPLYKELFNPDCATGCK
# How it was run: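 HepG2, transient MRTU transfection (GAL4-UAS reporters, exogenous NR-Gal4 chimeras); 24 h compound exposure; total RNA → RT-PCR → 6-FAM primer extension → HpaI digest → CE fluorescence. Positive direction vs DMSO baseline.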
# [20] = BSK_3C_uPAR: BioMAP Diversity Plus: 3C Assay for Urokinase-type plasminogen activator receptor (uPAR) Biomarker Activity (AID 2282998); conditions: BioMAP 3C HUVEC, uPAR biomarker ELISA; actives raise or lower the signal
# How it was run: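 Primary human umbilical vein endothelial cells, 3C system; surface uPAR measured by ELISA 24 h after dosing. Cytotoxicity via SRB total protein in parallel cultures; bidirectional fit against DMSO.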
compound,measurement,setting,value
ON=C1CCCCC1,outcome,[1],inactive
same,outcome,[2],inactive
same,outcome,[3],inactive
same,outcome,[4],inactive
same,outcome,[5],inactive
same,outcome,[6],inactive
same,outcome,[7],inactive
CCN(CC)C(=O)N(CC)CC,outcome,[1],inactive
same,outcome,[2],inactive
same,outcome,[3],inactive
same,outcome,[4],inactive
same,outcome,[5],inactive
same,outcome,[6],inactive
same,outcome,[8],inactive
same,outcome,[9],inactive
same,outcome,[10],inactive
same,outcome,[11],inactive
same,outcome,[12],inactive
same,outcome,[13],inactive
same,outcome,[14],inactive
same,outcome,[15],inactive
same,outcome,[16],inactive
same,outcome,[17],inactive
CCCCCCC(CO)CCCC (configuration not stated),outcome,[1],inactive
same,outcome,[2],inactive
same,outcome,[3],inactive
same,outcome,[4],inactive
same,outcome,[5],inactive
same,outcome,[6],inactive
same,outcome,[8],inactive
same,outcome,[9],inactive
same,outcome,[10],inactive
same,outcome,[7],inactive
same,outcome,[12],inactive
same,outcome,[14],inactive
same,AC50,[15],37.6 µM (active) and 31.2 µM (active)
same,outcome,[18],inactive
same,outcome,[16],inactive
same,outcome,[17],inactive
NCC1CCCC(CN)C1 (configuration not stated),outcome,[1],inactive
same,outcome,[2],inactive
same,outcome,[3],inactive
same,outcome,[4],inactive
same,outcome,[5],inactive
same,outcome,[6],inactive
same,outcome,[7],inactive
same,outcome,[11],inactive
same,outcome,[18],inactive
same,outcome,[16],inactive
CCOC(=O)C(C#N)=C(c1ccccc1)c1ccccc1,outcome,[1],inactive
same,outcome,[2],inactive
same,outcome,[3],inactive
same,AC50,[4],27.6 µM (active)
same,outcome,[5],inactive
same,outcome,[6],inactive
same,outcome,[8],inactive
same,outcome,[9],inactive
same,outcome,[10],inactive
same,outcome,[11],inactive
same,outcome,[12],inactive
same,AC50,[15],20 µM (active) and 8.88 µM (active)
same,AC50,[18],7.45 µM (active)
same,AC50,[16],1.24 µM (active)
c1ccc(Oc2ccccc2)cc1,outcome,[1],inactive
same,outcome,[2],inactive
same,outcome,[3],inactive
same,outcome,[4],inactive
same,outcome,[5],inactive
same,outcome,[6],inactive
same,AC50,[8],30.7 µM (active)
same,AC50,[9],30.7 µM (active)
same,AC50,[10],31.5 µM (active)
same,outcome,[7],inactive
same,AC50,[12],32.2 µM (active)
same,outcome,[13],inactive
same,AC50,[15],31.2 µM (active)
same,outcome,[16],inactive
CCCCCC(C=O)=Cc1ccccc1,outcome,[1],inactive
same,outcome,[2],inactive
same,outcome,[3],inactive
same,AC50,[4],100 µM (active)
same,outcome,[5],inactive
same,AC50,[6],164 µM (active)
same,AC50,[8],31.7 µM (active)
same,AC50,[9],33.1 µM (active)
same,AC50,[10],31 µM (active)
same,AC50,[7],27.5 µM (active)
same,AC50,[12],30.9 µM (active)
same,AC50,[15],30.8 µM (active)
same,AC50,[18],27.6 µM (active)
same,outcome,[16],inactive
same,outcome,[17],inactive
CC1(C)C2=CCCC(C)(C)[C@]23CC[C@H]1C3,outcome,[1],inactive
same,outcome,[2],inactive
same,outcome,[3],inactive
same,AC50,[4],100 µM (active)
same,outcome,[5],inactive
same,outcome,[6],inactive
same,outcome,[8],inactive
same,outcome,[9],inactive
same,AC50,[10],27.3 µM (active)
same,outcome,[11],inactive
same,outcome,[12],inactive
same,outcome,[13],inactive
same,AC50,[15],31.7 µM (active)
same,outcome,[18],inactive
same,AC50,[16],1.31 µM (active)
same,outcome,[17],inactive
same,outcome,[19],inactive
Oc1c(Cl)cc(Cl)c(Cl)c1Cc1c(O)c(Cl)cc(Cl)c1Cl,outcome,[1],inactive
same,AC50,[2],4.41 µM (active)
same,outcome,[3],inactive
same,AC50,[4],3.04 µM (active)
same,AC50,[5],1.3 µM (active)
same,AC50,[6],11.1 µM (active)
same,AC50,[8],18.5 µM (active)
same,AC50,[20],1.23 µM (active)
same,AC50,[9],20 µM (active)
same,AC50,[10],10.8 µM (active)
same,AC50,[7],11.1 µM (active)
same,AC50,[12],27.1 µM (active)
same,outcome,[13],inactive
same,outcome,[14],inactive
same,AC50,[15],2.22 µM (active)
same,AC50,[16],5.79 µM (active)
same,outcome,[17],inactive
same,outcome,[19],inactive
